Laboratory results taken from PubChem BioAssay (Tox21).
Results filed as inconclusive are left out. Entries that show only a call come without a potency. The source made the active and inactive calls. Unless noted, calls follow the shape of the dose curve; as a rule, active = well fitted curve in the direction sought with a large enough effect in the repeat runs; inconclusive = weak or mixed curves; inactive = no such curve, though single readings can be large; an effect the other way counts as inactive or inconclusive.

Experiments:
[1] = molecular target: Estrogen receptor beta (Homo sapiens) (UniProt Q92731); assay: qHTS assay to identify small molecule agonists of the estrogen receptor beta (ER-beta) signaling pathway (AID 1259377; active = well fitted activation curve with a large enough effect in the signal ratio in the repeat runs, not every such curve was filed as active; the % refers to the signal ratio)
Estrogen receptor beta (Homo sapiens), sequence (Q92731 whole entry, looked up): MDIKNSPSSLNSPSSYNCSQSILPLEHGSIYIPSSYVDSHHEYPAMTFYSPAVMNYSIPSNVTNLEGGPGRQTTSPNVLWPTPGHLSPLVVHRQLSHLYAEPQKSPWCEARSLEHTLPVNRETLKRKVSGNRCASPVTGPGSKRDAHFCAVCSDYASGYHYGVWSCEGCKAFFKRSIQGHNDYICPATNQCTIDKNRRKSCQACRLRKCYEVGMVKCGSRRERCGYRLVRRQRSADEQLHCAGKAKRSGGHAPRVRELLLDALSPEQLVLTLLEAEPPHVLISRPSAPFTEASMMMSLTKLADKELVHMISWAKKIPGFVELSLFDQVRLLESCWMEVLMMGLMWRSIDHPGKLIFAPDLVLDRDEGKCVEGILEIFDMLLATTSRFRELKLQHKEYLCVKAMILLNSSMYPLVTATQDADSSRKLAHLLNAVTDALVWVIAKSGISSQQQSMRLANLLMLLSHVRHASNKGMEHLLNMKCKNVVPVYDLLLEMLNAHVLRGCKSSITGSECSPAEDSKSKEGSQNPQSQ
In short: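 In HEK293T cells bearing a UAS-beta-lactamase reporter under ER-beta control, DMSO-delivered compounds were incubated for 16 hr at 37C. Activity was detected as fluorescence 2 hours after LiveBLAzer B/G FRET substrate addition.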

[2] = qHTS assay to identify small molecule agonists of the estrogen receptor beta (ER-beta) signaling pathway - cell viability counter screen (AID 1259380); also: nearly all actives have a fitted effect of over 30% in size; also: potency is read from the fitted curve at half-maximal effect
In short: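 Cell viability counter screen: CellTiter-Glo luminescence (30 min, room temperature) measured in the same wells as the beta-lactamase readout, after 16 hr compound exposure at 37C of ER-beta-bla HEK293T cells in 2% charcoal-stripped FBS medium.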

[3] = qHTS assay to identify small molecule antagonists of the estrogen receptor beta (ER-beta) signaling pathway - cell viability counter screen (AID 1259382);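 also: HEK293T cells carrying ER-beta-UAS-bla reporter stimulated with estradiol; series mostly up to about 92 µM; nearly all actives have a fitted effect of over 55% in size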
In short: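 Cytotoxicity was measured in the same wells by CellTiter-Glo luminescence after 30 min at room temperature. Cells were ER-beta-bla HEK293T in charcoal-stripped serum, given compound together with 1 nM E2 and incubated 16 h at 37C.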

[4] = molecular target: Estrogen receptor (Homo sapiens) (UniProt P03372); assay: qHTS assay to identify small molecule agonists of the estrogen receptor alpha (ER-alpha) signaling pathway in the presence of an antagonist (AID 1259383; calls by dose curve; also: top concentration of the series differs between compounds; nearly all actives have a fitted effect of over 15% in size)
Estrogen receptor (Homo sapiens), sequence (P03372 whole entry, looked up): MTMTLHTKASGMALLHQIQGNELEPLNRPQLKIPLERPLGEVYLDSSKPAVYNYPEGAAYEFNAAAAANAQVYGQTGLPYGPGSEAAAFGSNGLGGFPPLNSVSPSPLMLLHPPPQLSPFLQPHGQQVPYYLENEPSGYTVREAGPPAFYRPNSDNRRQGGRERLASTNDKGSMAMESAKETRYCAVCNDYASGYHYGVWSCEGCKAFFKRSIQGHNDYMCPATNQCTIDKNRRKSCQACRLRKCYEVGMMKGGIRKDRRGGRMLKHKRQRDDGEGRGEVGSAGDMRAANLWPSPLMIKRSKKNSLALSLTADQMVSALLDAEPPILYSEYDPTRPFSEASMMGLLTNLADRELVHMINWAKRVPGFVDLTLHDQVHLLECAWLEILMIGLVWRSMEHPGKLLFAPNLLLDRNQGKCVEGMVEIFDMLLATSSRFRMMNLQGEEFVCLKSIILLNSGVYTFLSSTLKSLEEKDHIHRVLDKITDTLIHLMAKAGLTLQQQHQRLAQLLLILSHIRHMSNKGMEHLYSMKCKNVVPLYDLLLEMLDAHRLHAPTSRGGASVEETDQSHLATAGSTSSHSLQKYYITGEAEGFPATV
In short: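 Agonist-mode confirmation run in the presence of 10.0nM (final) ICI-182,780 antagonist. The reporter was ERE-driven luciferase in VM7Luc4E2 cells, grown in charcoal-stripped serum. Cells were exposed to 15-concentration compound series for 22hr, then ONE-Glo luminescence was read.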

[5] = molecular target: Progesterone receptor (Homo sapiens) (UniProt P06401); assay: qHTS assay to identify small molecule agonists of the progesterone receptor (PR) signaling pathway (AID 1346784; calls by dose curve; also: nearly all actives have a fitted effect of over 30% in size)
Progesterone receptor (Homo sapiens), sequence (P06401 whole entry, looked up): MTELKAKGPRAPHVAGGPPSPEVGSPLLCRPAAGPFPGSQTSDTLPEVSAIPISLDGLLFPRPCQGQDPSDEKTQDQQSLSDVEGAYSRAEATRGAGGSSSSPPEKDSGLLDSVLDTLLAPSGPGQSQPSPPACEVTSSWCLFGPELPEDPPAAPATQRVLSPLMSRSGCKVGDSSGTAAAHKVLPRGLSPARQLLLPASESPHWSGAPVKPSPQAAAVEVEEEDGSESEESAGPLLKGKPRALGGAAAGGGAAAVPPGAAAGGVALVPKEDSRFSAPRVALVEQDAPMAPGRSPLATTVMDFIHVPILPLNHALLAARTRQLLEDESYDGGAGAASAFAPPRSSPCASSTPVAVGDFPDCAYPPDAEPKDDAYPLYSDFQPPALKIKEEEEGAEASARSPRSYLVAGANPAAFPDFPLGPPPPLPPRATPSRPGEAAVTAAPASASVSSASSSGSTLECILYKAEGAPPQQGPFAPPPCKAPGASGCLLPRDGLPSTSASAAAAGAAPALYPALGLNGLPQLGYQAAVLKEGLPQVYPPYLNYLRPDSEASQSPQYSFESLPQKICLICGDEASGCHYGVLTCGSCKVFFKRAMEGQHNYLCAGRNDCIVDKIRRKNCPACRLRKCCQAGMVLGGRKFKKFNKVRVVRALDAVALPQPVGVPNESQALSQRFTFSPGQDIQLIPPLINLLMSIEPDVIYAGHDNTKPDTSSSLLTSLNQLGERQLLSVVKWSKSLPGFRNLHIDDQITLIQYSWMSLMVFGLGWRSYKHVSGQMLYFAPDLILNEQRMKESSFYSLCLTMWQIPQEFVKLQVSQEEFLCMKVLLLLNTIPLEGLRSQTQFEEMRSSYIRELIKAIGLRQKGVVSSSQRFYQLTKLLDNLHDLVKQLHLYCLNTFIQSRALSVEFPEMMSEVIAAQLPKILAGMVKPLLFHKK
In short: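 Using charcoal-stripped serum (2%) to limit endogenous steroids, PR-UAS-bla HEK 293T cells received compounds for 16 hr at 37C after 6 hr plating; beta-lactamase FRET fluorescence was recorded following 2 hr substrate loading at room temperature.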

[6] = molecular target: Progesterone receptor (Homo sapiens) (UniProt P06401); assay: qHTS assay to identify small molecule antagonists of the progesterone receptor (PR) signaling pathway (AID 1346795; active = well fitted inhibition curve with a large enough effect in the signal ratio in the repeat runs, not every such curve was filed as active; the % refers to the signal ratio)
In short: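 Inhibition of R5020-induced (1 nM final) beta-lactamase reporter signal in PR-UAS-bla HEK293T cells was scored by FRET fluorescence after overnight (16 hr) compound treatment.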

[7] = qHTS assay to identify small molecule antagonists of the progesterone receptor (PR) signaling pathway - cell viability counter screen (AID 1346798); also: series mostly up to about 92 µM; nearly all actives have a fitted effect of over 50% in size
In short: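 ATP content as viability readout: CellTiter-Glo luminescence, 30 min room temperature, in PR-UAS-bla HEK293T cells after 16 hr compound/R5020 treatment at 37C and 5% CO2.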

[8] = qHTS assay to identify small molecule agonists of the progesterone receptor (PR) signaling pathway - cell viability counter screen (AID 1346799; calls by dose curve; also: nearly all actives have a fitted effect of over 45% in size)
In short: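 Cytotoxicity in PR-bla HEK293T cells: 16 h compound, 37C; CellTiter-Glo added post-FRET read; luminescence after 30 min RT.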

[9] = qHTS assay to identify small molecule antagonists of the TGF-beta/Smad signaling pathway - cell viability counter screen (AID 1346824); also: nearly all actives have a fitted effect of over 50% in size
In short: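 SBE-bla HEK 293T cells were plated overnight at 37 C, then given compounds in DMSO plus TGF-beta1 (added as 0.25 ng/mL solution) for 5 hr. After the bla read, CellTiter-Glo was added to the same wells and luminescence read after 30 min at room temperature.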

[10] = qHTS assay to identify small molecule agonists of the TGF-beta/Smad signaling pathway - cell viability counter screen (AID 1346829); also: top concentration of the series differs between compounds; nearly all actives have a fitted effect of over 45% in size
In short: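 CellTiter-Glo luminescence readout; SBE-bla HEK 293T cells, overnight plating, compound 5 hr at 37 C/5% CO2, then bla substrate 2 hr RT, then CellTiter-Glo 30 min RT.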

[11] = qHTS assay to identify small molecule agonists of the TGF-beta/Smad signaling pathway (AID 1346859; active = well fitted activation curve with a large enough effect in the signal ratio in the repeat runs, not every such curve was filed as active; the % refers to the signal ratio; also: series mostly up to about 77 µM)
In short: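 Stable Smad binding element-beta-lactamase HEK 293T cells; 5 hr compound exposure at 37 C under 5% CO2; 2 hr room-temperature substrate step; fluorescence excited at 405 nm, collected at 460 nm and 530 nm.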

[12] = molecular target: Thyrotropin-releasing hormone receptor (Homo sapiens) (UniProt P34981); assay: qHTS assay to identify small molecule antagonists of the thyrotropin-releasing hormone receptor (TRHR) signaling pathway (AID 1346877; active = well fitted inhibition curve with a large enough effect in the repeat runs, not every such curve was filed as active; also: series mostly up to about 51 µM)
Thyrotropin-releasing hormone receptor (Homo sapiens), sequence (P34981 whole entry, looked up): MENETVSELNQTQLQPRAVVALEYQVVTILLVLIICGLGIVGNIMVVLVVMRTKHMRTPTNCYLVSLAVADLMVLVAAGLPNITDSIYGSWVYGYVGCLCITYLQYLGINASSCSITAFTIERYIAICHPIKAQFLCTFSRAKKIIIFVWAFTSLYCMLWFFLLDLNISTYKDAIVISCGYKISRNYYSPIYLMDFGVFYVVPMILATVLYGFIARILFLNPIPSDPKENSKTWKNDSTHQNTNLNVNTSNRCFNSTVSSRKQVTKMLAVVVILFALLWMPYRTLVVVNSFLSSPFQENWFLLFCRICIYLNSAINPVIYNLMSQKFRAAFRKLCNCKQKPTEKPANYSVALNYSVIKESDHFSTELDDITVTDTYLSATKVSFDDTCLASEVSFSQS
In short: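 Antagonist mode: after a 5 min room-temperature compound exposure, cells were stimulated with 1 nM (final) TRH. Dye-loaded TRHR-HEK293 cells were used, and calcium-dependent fluorescence was followed for 3 min, with 15-point titrations run in triplicate.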

[13] = qHTS assay to identify small molecule agonists of the androgen receptor (AR) signaling pathway in the presence of an antagonist - cell viability counter screen (AID 1259379);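 also: MDA-kb2 human breast cancer cells carrying an MMTV luciferase reporter; series mostly up to about 92 µM; nearly all actives have a fitted effect of over 25% in size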
In short: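 Cytotoxicity counter-screen run in the same wells as the nilutamide-challenged (3.0 µM final) AR agonist assay in MDA-kb2 cells. Compounds tested at 15 concentrations for 16 h, 37 °C without CO2; CellTiter-Fluor fluorescence read.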

[14] = qHTS assay to identify small molecule agonists or antagonists of the thyroid stimulating hormone receptor (TSHR) signaling pathway - wild type cell line counter screen (AID 1259384; calls by dose curve)
In short: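 Wild-type HEK293 cells were plated 18 h at 37 C/5% CO2, pin-dosed with compound plus Ro20-1724 medium, held 30 min at room temperature, then given cAMP-d2 and anti-cAMP-cryptate; fluorescence was read after 1 h. Fifteen concentrations, triplicate.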

[15] = molecular target: Thyrotropin receptor (Homo sapiens) (UniProt P16473); assay: qHTS assay to identify small molecule antagonists of the thyroid stimulating hormone receptor (TSHR) signaling pathway (AID 1259385; calls by dose curve; also: nearly all actives have a fitted effect of over 20% in size)
Thyrotropin receptor (Homo sapiens), sequence (P16473 whole entry, looked up): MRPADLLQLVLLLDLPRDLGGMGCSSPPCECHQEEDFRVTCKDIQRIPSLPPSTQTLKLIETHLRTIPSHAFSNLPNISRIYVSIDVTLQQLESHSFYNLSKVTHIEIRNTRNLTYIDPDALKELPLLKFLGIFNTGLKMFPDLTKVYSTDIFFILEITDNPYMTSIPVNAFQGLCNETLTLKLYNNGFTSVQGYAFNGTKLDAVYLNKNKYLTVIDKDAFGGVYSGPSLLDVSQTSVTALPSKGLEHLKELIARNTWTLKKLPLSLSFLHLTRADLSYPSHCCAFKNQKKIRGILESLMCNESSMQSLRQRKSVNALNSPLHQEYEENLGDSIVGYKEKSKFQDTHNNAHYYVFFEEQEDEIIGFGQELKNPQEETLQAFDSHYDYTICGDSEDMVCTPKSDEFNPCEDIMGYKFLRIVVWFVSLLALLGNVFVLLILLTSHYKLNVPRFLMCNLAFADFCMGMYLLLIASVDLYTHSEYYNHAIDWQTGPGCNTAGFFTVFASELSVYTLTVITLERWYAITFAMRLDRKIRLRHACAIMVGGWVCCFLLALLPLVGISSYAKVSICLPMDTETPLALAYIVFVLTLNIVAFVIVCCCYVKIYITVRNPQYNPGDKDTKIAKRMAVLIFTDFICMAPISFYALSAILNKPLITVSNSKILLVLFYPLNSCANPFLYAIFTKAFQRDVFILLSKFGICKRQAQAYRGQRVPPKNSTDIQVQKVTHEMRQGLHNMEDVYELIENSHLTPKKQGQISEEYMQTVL
In short: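 TSHR-HEK293 cells were plated and held 18 h at 37C/5% CO2, then given compound plus Ro20-1724 and stimulated with TSH at 1.5 ng/mL final. After 30 min at room temperature, cAMP was detected with cAMP-d2/anti-cAMP-cryptate (1 h) by fluorescence.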

[16] = qHTS assay to identify small molecule agonists of the estrogen receptor alpha (ER-alpha) signaling pathway in the presence of an antagonist - cell viability counter screen (AID 1259386); also: series mostly up to about 92 µM; nearly all actives have a fitted effect of over 30% in size
In short: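 Compounds tested at 15 concentrations for 22 h at 37C alongside 10.0nM (final) ICI-182,780 antagonist, in VM7Luc4E2 cells grown in phenol red-free, charcoal-stripped medium. Viability read by CellTiter-Fluor fluorescence after 1 h reagent incubation.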

[17] = molecular target: Androgen receptor (Homo sapiens) (UniProt P10275); assay: qHTS assay to identify small molecule agonists of the androgen receptor (AR) signaling pathway in the presence of an antagonist (AID 1259381; calls by dose curve; also: nearly all actives have a fitted effect of over 15% in size; also: potency is read from the fitted curve at half-maximal effect)
Androgen receptor (Homo sapiens), sequence (P10275 whole entry, looked up): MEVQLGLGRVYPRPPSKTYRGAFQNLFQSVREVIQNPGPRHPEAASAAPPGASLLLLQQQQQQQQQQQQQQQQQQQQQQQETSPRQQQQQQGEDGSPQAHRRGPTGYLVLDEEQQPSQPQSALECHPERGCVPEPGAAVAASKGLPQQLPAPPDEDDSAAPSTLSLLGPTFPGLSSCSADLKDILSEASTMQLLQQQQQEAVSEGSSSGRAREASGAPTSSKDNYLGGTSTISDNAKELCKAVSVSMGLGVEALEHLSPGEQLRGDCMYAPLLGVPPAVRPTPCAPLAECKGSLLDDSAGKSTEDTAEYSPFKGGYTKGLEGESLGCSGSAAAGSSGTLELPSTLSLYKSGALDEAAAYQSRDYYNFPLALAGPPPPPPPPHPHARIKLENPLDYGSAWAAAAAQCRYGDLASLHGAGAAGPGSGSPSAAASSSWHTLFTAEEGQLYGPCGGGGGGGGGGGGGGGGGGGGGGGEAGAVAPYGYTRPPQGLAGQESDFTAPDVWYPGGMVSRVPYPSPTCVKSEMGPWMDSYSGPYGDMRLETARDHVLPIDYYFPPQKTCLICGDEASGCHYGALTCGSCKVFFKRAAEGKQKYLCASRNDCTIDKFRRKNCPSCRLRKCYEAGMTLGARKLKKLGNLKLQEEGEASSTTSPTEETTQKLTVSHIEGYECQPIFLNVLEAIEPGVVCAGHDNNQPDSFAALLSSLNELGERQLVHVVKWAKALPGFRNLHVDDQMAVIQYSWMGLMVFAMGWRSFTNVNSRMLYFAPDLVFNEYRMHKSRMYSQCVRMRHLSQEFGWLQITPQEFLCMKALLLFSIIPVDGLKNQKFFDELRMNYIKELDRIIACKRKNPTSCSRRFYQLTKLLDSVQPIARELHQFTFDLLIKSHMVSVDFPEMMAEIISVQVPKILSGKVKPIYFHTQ
In short: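 Agonist-mode confirmation run against 3.0 uM final nilutamide: compounds titrated at 15 concentrations onto MDA-kb2 MMTV-luciferase reporter cells. Luminescence measured with ONE-Glo following 16 hr incubation, 37C, 0% CO2.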

[18] = molecular target: Thyrotropin-releasing hormone receptor (Homo sapiens) (UniProt P34981); assay: qHTS assay to identify small molecule agonists of the thyrotropin-releasing hormone receptor (TRHR) signaling pathway (AID 1346891; calls by dose curve;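 also: HEK293 cells expressing TRHR with calcium dye readout; series mostly up to about 58 µM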)
In short: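 In 1536-format, 1500 TRHR-Hek293 cells per well grew 18 h, took up calcium dye for 2 h at 37 °C, received compound, and were read kinetically; 15-point titrations, triplicates.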

| SMILES | Potency [1] | Potency [2] | Potency [3] | Potency [4] | Potency [5] | Potency [6] | Potency [7] | Potency [8] | Potency [9] | Potency [10] | outcome [11] | Potency [12] | Potency [13] | Potency [14] | Potency [15] | Potency [16] | Potency [17] | Potency [18] |
| --- | --- | --- | --- | --- | --- | --- | --- | --- | --- | --- | --- | --- | --- | --- | --- | --- | --- | --- |
| Oc1ccc([C@H]2CNCc3c2ccc(O)c3O)cc1O | inactive | inactive | inactive | inactive | inactive | inactive | inactive | inactive | inactive | inactive | inactive | inactive | – | – | – | – | – | – |
| O=[N+]([O-])[O-].[Tl+] | – | 346 nM (active) | inactive | – | inactive | – | inactive | – | inactive | inactive | inactive | – | inactive | inactive | inactive | inactive | – | – |
| O=C1C[C@@H]2OCC=C3CN4CC[C@]56c7ccccc7N1[C@H]5[C@H]2[C@H]3C[C@H]46 | – | inactive | inactive | – | inactive | inactive | – | – | inactive | inactive | inactive | inactive | inactive | inactive | inactive | – | – | – |
| N#Cc1c[nH]cc1-c1cccc2c1OC(F)(F)O2 | – | 21700 nM (active) | – | inactive | – | – | inactive | – | inactive | – | – | – | – | inactive | – | – | – | – |
| CC#C[C@]1(O)CC[C@H]2[C@@H]3C[C@H](C)C4=CC(=O)CC[C@]4(C)[C@H]3CC[C@@]21C | – | – | inactive | inactive | – | inactive | – | – | inactive | inactive | inactive | inactive | inactive | inactive | – | – | 237 nM (active) | inactive |
| CC(C)NCC(O)c1ccccc1Cl (stereo not drawn) | – | inactive | inactive | inactive | inactive | inactive | inactive | – | inactive | inactive | – | inactive | inactive | – | – | inactive | inactive | inactive |
